Only some compounds are listed: those with a hit (about 1.1% of all), similar ones and a draw of the others.
HTR5A inv ag – HTR5A inverse agonism, opioid heterodimer counter-screen; P47898; HTR5A cell line, luminescence; inhibition, % at 9.3 µM; 340,000 tested, 0.083% active; in the data active = inhibition mostly above about 23%, no sharp cut-off; inactive = mostly below about 18%;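 note: 0% = cells with DMSO and 100% = no-cell wells with DMSO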
Target sequence (P47898 whole entry, looked up): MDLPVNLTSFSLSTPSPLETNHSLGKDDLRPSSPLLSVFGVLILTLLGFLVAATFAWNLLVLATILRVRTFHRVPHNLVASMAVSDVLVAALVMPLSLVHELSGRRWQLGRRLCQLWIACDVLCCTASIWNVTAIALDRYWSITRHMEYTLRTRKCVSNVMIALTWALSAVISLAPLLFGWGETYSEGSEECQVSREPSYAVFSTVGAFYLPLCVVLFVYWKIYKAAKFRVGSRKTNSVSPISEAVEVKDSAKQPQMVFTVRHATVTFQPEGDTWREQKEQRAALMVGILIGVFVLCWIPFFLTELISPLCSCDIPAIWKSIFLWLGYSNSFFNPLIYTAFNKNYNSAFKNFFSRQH
HTR5A ag ctr – activates human HTR5A in OPRM1-OPRD1 agonist counter-screen; P47898; HTR5A agonist assay, luminescence, cell-based; activation, % at 9.3 µM; 340,000 tested, 0.61% active; AID 504692; in the data active = activation mostly above about 9.5%, no sharp cut-off; inactive = mostly below about 7.6%;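 note: 0% = cells with vehicle only and 100% = reference agonist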
OPRM1-OPRD1 ag – OPRM1-OPRD1 heterodimerization agonism | cells, luminescence | activation, % at 9.3 µM | 340,000 tested, 0.3% active | P35372+P41143;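 note: 0% = vehicle-treated cells and 100% = reference agonist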
MOR-DOR inv ag – inverse agonist of human OPRM1-OPRD1 heterodimerization; P35372+P41143; cell-based MOR-DOR heterodimer luminescence, inverse agonism; inhibition, % at 9.3 µM; 340,000 tested, 0.21% active; AID 504357; in the data active = inhibition above about 22%, passing the limit was not always enough;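 note: 0% = cells with DMSO and 100% = wells without cells with DMSO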
OPRM1-D1 ag cf – confirmation of human OPRM1-OPRD1 heterodimerization agonists; AID 504904; 830 tested, 45% active; cells, MOR-DOR heterodimerization, luminescence complementation; activation, % at 9.3 µM; shares compounds with OPRM1-OPRD1 ag;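 note: 0% = vehicle-treated cells and 100% = reference agonist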
HTR5A ag ctr2 – counter-screen for OPRM1-OPRD1 agonists: human HTR5A agonism; shares compounds with OPRM1-OPRD1 ag; HTR5A agonist counterscreen, cell luminescence; activation, % at 9.3 µM; 830 tested, 8% active; AID 504905; in the data active = activation above about 17%;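 note: 0% = vehicle-treated cells and 100% = reference agonist response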
The depositor's hits bear a star; i = inactive; . = no result shown. Cut-off read from the data, not from the text of the source, unless noted: active = activation above about 18%; inactive = the rest.

SMILES	HTR5A inv ag	HTR5A ag ctr	OPRM1-OPRD1 ag	MOR-DOR inv ag	OPRM1-D1 ag cf	HTR5A ag ctr2
CCOC(=O)C1(Cc2ccccc2)CCN(Cc2cn[nH]c2-c2ccccc2)CC1	-2.6	4.9	36.2*	-260.0	0.5	23.1*
O=C1Cc2c([nH]c3ccc([N+](=O)[O-])cc23)-c2ccccc2N1	-3.3	0.9	22.2*	-108.3	9.2	2.4
Cc1ccc(S(=O)(=O)N2CCOC2CNC(=O)C(=O)NCCc2ccc(S(N)(=O)=O)cc2)cc1 (stereo not given)	-13.7	3.8	-0.1	0.7	.	.
COc1cccc(-c2nnc(NC(=O)c3ccc(Cl)s3)o2)c1	-31.3	10.7	19.7*	-116.7	2.2	-1.1
O=C1NC(=Nc2ccccc2)c2ccc([N+](=O)[O-])cc21	-23.5	3.3	4.0	-17.8	.	.
COc1ccc(-c2nn(-c3ccccc3C)cc2CNCc2cccnc2)cc1F	18.8	-4.0	72.2*	-328.3	134.1*	5.3
O=C(NNC(=O)c1ccccc1-c1ccccc1C(=O)O)c1ccccc1	5.3	-2.0	-1.4	7.4	.	.
OCC1(CC2CCCCO2)CCN(Cc2ccccc2-c2ccco2)CC1 (stereo not given)	3.7	-1.4	95.7*	i	135.7*	3.1
O=C(CCC(F)(F)F)N1CCCC(N2CCN(c3cccc(Cl)c3)CC2)C1 (stereo not given)	8.2	-2.2	-1.4	7.1	.	.
Cc1ccc(S(=O)(=O)Nc2cccc(C(=O)NCC(c3ccccc3)N(C)C)c2)cc1F (stereo not given)	18.6	-7.6	50.5*	-262.6	0.2	-0.3
COC(=O)C1=C(C)N(CCCC(=O)O)C(=O)NC1c1ccccc1OS(=O)(=O)c1ccc([N+](=O)[O-])cc1 (stereo not given)	-0.5	0.2	51.4*	-299.9	46.3*	2.2
O=C(c1cccc(S(=O)(=O)N2CCc3ccccc32)c1)N1CCOCC1	2.2	-0.6	-2.6	13.7	.	.
OCC1(CCc2ccccc2)CCN(Cc2ccccc2Cl)CC1	10.6	-4.1	54.8*	-259.5	85.7*	2.4
COc1ccc2c(c1)C=C(CN1CCC(CO)(CCc3ccccc3)CC1)CO2	-8.0	3.0	35.9*	-180.1	53.8*	0.7
COc1ccc(C(=O)NCC(=O)OCC(=O)c2c(C)[nH]c3ccccc23)cc1OC	3.4	-1.0	-0.2	1.0	.	.
CCOC(=O)C1(Cc2ccccc2)CCN(Cc2cccn2-c2cccnc2)CC1	-0.4	0.1	41.1*	-217.7	54.9*	-2.1
CCCc1nc2c(=O)n(C)c(=O)nc-2n(C)n1	-26.0	9.4*	27.8*	-129.8	336.8*	-0.1
O=C(CSc1ccc(Cl)cc1)Nc1cccc(-c2nc3ccccc3[nH]2)c1	-5.6	2.1	33.7*	-202.6	12.9	7.8
COc1cccc(C2CC(=O)Nc3cc(OC)c(OC)cc32)c1 (stereo not given)	-4.3	1.2	-1.4	6.3	.	.
COc1ccc(CN2CCC(=O)N(CCO)CC2)cc1OC	5.7	-2.1	-1.9	11.2	.	.
Cc1cc(N2C(=O)c3ccc(C(=O)Nc4ccc(CC(=O)O)cc4)cc3C2=O)no1	-1.2	-1.5	-2.1	11.4	.	.
CCOC(=O)C1(CCCc2ccccc2)CCN(Cc2cn(CC)nc2C)CC1	0.5	-0.2	315.4*	i	19.6*	-1.0
CN(C)C(CNC(=O)Cc1cccc(C(F)(F)F)c1)c1ccco1 (stereo not given)	-0.1	0.1	63.2*	-299.4	22.0*	-2.7
CN1C2C=C(N(CCc3ccccc3)C(=O)c3ccc(Cl)cc3)CC1CC2 (stereo not given)	5.0	1.3	73.4*	-376.5	88.9*	-3.8
O=C(Nc1ccc(Oc2ccccc2)nc1)C1CCCCN1Cc1ccc(OCCO)cc1 (stereo not given)	-5.5	-1.2	3.4	-18.3	.	.
N#CC(=C1C=CC(=NO)C(Cl)=C1)c1ccc(Cl)cc1	-0.7	0.2	-2.0	8.7	.	.
O=C1c2[nH]nc(-c3ccccc3O)c2C(c2ccc(F)cc2)N1Cc1ccco1 (stereo not given)	0.3	-0.1	19.7*	-99.5	10.1	1.8
CN1C(=O)CSc2ccc(NC(=O)N3CCN(c4ccccn4)CC3)cc21	-1.8	0.7	36.2*	-217.6	25.8*	8.0
O=C(NCC(c1ccco1)N1CCCC1)c1cn(-c2ccccc2)nc1-c1ccc(F)cc1 (stereo not given)	8.7	-3.6	3.3	-17.3	.	.
CCOc1cc(C)c(S(=O)(=O)Nc2ccc(F)cc2)cc1C	-10.7	10.0	18.9*	-96.4	10.6	3.6

Screening data (PubChem)
